Bioassay records: PubChem BioAssay, National Center for Advancing Translational Sciences (NCATS)
TDP1 cell noCPT: qHTS for Inhibitors of human tyrosyl-DNA phosphodiesterase 1 (TDP1): qHTS in cells in absence of CPT; DT40 Tdp1-/- hTDP1 cells, no CPT, ATP luminescence, 48 h; Potency, µM (top dose mostly 46.2 µM), hits mostly inhibitors; 420,000 tested, 15% active; AID 686978, 2013; also: nearly all actives have a fitted effect of over 55% in size
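Stably hTDP1-transfected Tdp1-null chicken DT40 cells were treated with library compounds minus camptothecin and grown for at least 48 hr at 37 °C, after which cellular ATP was quantified by luminescence.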
TDP1 cell CPT: qHTS for Inhibitors of human tyrosyl-DNA phosphodiesterase 1 (TDP1): qHTS in cells in presence of CPT; AID 686979, 2013; Potency, µM (top dose mostly 46.2 µM), usual class: inhibitors; 420,000 tested, 12% active; chicken DT40 Tdp1-/-;hTDP1 cells + 20 nM CPT, ATP luminescence, 48 h; also: nearly all actives have a fitted effect of over 55% in size
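Chicken DT40 Tdp1-/- cells stably complemented with human TDP1 were seeded at 400 cells/well in medium containing 20 nM camptothecin, exposed to pin-transferred compounds, and grown at 37 °C for at least 48 hr. Viability was read as ATP luminescence.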
TDP1 block: qHTS Assay for Inhibitors of Tyrosyl-DNA Phosphodiesterase (TDP1); AID 485290, 2010; recombinant TDP1, AlphaScreen DNA substrate cleavage; 350,000 tested, 0.28% active; Tyrosyl-DNA phosphodiesterase 1 (Homo sapiens), Q9NUW8; Potency, µM (highest dose often 130 µM), actives largely listed as inhibitors; also: nearly all actives have a fitted effect of over 40% in size
Target sequence (Q9NUW8 whole entry, looked up): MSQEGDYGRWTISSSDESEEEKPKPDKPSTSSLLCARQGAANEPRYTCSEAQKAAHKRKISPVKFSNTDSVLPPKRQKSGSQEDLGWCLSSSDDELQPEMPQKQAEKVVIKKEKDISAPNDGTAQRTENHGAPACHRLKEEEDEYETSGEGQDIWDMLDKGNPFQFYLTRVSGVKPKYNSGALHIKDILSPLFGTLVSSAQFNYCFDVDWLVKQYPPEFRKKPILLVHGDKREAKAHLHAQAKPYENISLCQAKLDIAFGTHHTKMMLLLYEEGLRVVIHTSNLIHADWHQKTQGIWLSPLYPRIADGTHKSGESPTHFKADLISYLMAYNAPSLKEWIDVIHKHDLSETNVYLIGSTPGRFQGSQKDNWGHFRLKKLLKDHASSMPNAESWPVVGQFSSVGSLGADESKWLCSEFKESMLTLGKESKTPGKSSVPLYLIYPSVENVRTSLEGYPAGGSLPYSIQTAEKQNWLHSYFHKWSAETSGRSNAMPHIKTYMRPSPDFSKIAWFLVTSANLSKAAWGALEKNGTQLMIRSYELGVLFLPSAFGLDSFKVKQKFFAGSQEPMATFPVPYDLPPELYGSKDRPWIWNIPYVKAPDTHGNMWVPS
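Enzyme-compound mixtures sat 15 min at room temperature, followed by a 5 min reaction with 15 nM final substrate and 10 min with AlphaScreen beads. Recombinant human Tdp1 was used at 1 nM final.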
HepG2 viability: qHTS for Inhibitors of TGF-b: Cytotox Counterscreen | HepG2 CAGA-GFP viability, ATP luminescence, 18 h | Potency, µM (doses to about 46.1 µM), hits mostly cytotoxic | 410,000 tested, 0.76% active
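HepG2 CAGA-GFP cells (1000/well, DMEM with 1% FBS) received compound, then TGF-beta at 500 pg/mL final, and were incubated 18 hours at 37 degrees C. Viability was read by CellTiter-Glo luminescence. Media-only wells were set as complete cell-killing and DMSO as no toxicity.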
IL1B secr inh: qHTS for Inhibitors of Inflammasome Signaling: IL-1-beta AlphaLISA Primary Screen; AID 743279, 2014; activity change, % at 57.5 µM; THP-1 LPS/ATP IL-1B secretion, AlphaLISA, 16 h; active compounds read low; 360,000 tested, 4.7% active; in the data active = activity change below about -50%; inconclusive = mostly about -30% to -49%
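Secreted IL-1B measured by AlphaLISA bead assay after 16 h compound exposure of THP-1 cells; compounds (final up to 57.5 uM) added 1 h before LPS (250 ng/mL) and ATP (1.25 mM) stimulation; lower signal means less secretion.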
TGFb inhibitor: qHTS for Inhibitors of TGF-b; HepG2 CAGA-GFP TGF-b/SMAD3 reporter, GFP fluorescence, 18 h; TGF-beta stimulated, 500 pg/mL final; Potency, µM (titrated, usually from 46.1 µM), usual class: inhibitors; 410,000 tested, 1.2% active; also: nearly all actives have a fitted effect of over 65% in size
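Using HEPG2 CAGA-GFP reporter cells at 1000 cells/well, we pinned test compounds, stimulated with recombinant TGF-beta (500 pg/mL final) and measured total well GFP after 18 h.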
Each line names hits and unclear results; the compound was inactive in the other large screens; ! = a repeat was not active. The list is not random: actives were taken first. Their share in the collection is about 19%. Unless noted, calls follow the shape of the dose curve; as a rule, active = well fitted curve in the direction sought with a large enough effect; inconclusive = small, poorly fitted or top-dose-only effect, or another doubt; inactive = no such curve, though single readings can be large; an effect the other way counts as inactive or inconclusive.

COc1cc([C@@H]2c3cc4c(cc3C(O[C@@H]3O[C@@H]5CO[C@@H](C)O[C@H]5[C@H](O)[C@H]3O)C3COC(=O)[C@@H]32)OCO4)cc(OC)c1OP(=O)(O)O (stereo partly drawn)	TDP1 cell noCPT 0.299µM, TDP1 cell CPT 0.211µM (no result: TDP1 block, HepG2 viability, IL1B secr inh, TGFb inhibitor)
O=C1N[C@@H](Cc2ccccc2)C(=O)N2[C@H]1C[C@H]1c3ccccc3N(OOSc3ccccc3)[C@H]12	TDP1 cell noCPT 16.4µM, TDP1 cell CPT 20.6µM (no result: TDP1 block)
NC(=O)COc1c(F)cc(SCCNS(=O)(=O)c2ccccc2)cc1F	none (no result: TDP1 cell noCPT, TDP1 cell CPT, HepG2 viability, IL1B secr inh, TGFb inhibitor)
C=C1C(=O)O[C@@H]2C[C@@H](C)[C@@H]3C=CC(=O)[C@@]3(C)[C@@H](OC(C)=O)[C@H]12	TDP1 cell noCPT 0.651µM, TDP1 cell CPT 0.82µM, HepG2 viability 2.51µM, IL1B secr inh inconclusive, TGFb inhibitor 0.708µM
C=CCc1c(C)nc(C)nc1N/N=C/c1ccc(N(C)C)cc1	TDP1 cell noCPT 20.6µM, TDP1 cell CPT 4.61µM, TGFb inhibitor inconclusive
Cc1ccccc1C1CC(=O)Nc2ccc3ccccc3c21 (stereo not drawn)	TDP1 cell noCPT 11.6µM, TDP1 cell CPT 11.6µM, TGFb inhibitor 12.6µM (no result: IL1B secr inh)
Nc1c(C(=O)NCc2ccco2)c2nc3ccccc3nc2n1CCN1CCOCC1	TDP1 cell noCPT inconclusive, TDP1 cell CPT inconclusive
Cc1ccnc2c1NC(=O)c1cccnc1N2C1CC1	TDP1 cell noCPT 8.2µM!, TDP1 cell CPT 6.51µM!
NC[C@H](CC(=O)O)c1ccc(Cl)cc1	TDP1 cell CPT inconclusive (no result: HepG2 viability, IL1B secr inh, TGFb inhibitor)
CCCCNC(=O)c1c(N)n(Cc2ccc3c(c2)OCO3)c2nc3ccccc3nc12	TDP1 cell noCPT inconclusive, TDP1 cell CPT 29.1µM
COc1cc([C@@H]2c3cc4c(cc3[C@H](O)[C@H]3COC(=O)[C@@H]23)OCO4)cc(OC)c1OC	TDP1 cell noCPT 0.0251µM, TDP1 cell CPT 0.0708µM (no result: IL1B secr inh)
COc1cc(C2c3cc4c(cc3C(O)C3COC(=O)C23)OCO4)cc(OC)c1O (stereo not drawn)	TDP1 cell noCPT 0.206µM, TDP1 cell CPT 0.259µM (no result: HepG2 viability, IL1B secr inh, TGFb inhibitor)
COc1ccc2c(c1OC)C(=O)O[C@H]2[C@@H]1c2cc3c(cc2CCN1C)OCO3	none (no result: TDP1 block)
CCN1CCN(c2ccc(N)c(C)c2)CC1	TDP1 cell noCPT inconclusive, TDP1 cell CPT inconclusive
Cc1ccc2c(c1)C(c1ccccc1)NCC(=O)N2 (stereo not drawn)	TDP1 cell noCPT inconclusive
COc1cc([C@@H]2c3cc4c(cc3[C@H](O)[C@H]3COC(=O)[C@H]23)OCO4)cc(OC)c1OC	TDP1 cell noCPT 0.146µM!, TDP1 cell CPT 0.146µM
COc1ccc([N+](=O)[O-])cc1N=Cc1c(O)n(CCc2ccccc2)c(=O)n(C(C)C)c1=O	TDP1 cell noCPT 16.4µM, TDP1 cell CPT inconclusive, TGFb inhibitor inconclusive
CCOCCCn1c(N)c(C(=O)Nc2sc3c(c2C(=O)OC)CCCC3)c2nc3ccccc3nc21	TDP1 cell noCPT 20.6µM, TDP1 cell CPT 20.6µM
O=C1C=C2C=C[C@@H]3C[C@@]2(O1)[C@H]1CCCCN31	TDP1 cell noCPT 7.5µM, TDP1 cell CPT 11.9µM (no result: HepG2 viability, IL1B secr inh, TGFb inhibitor)
COc1cc([C@@H]2c3cc4c(cc3[C@@H](OC)[C@H]3COC(=O)[C@H]23)OCO4)cc(OC)c1O	TDP1 cell noCPT 1.3µM, TDP1 cell CPT 1.16µM, TGFb inhibitor inconclusive
COc1ccc2c(c1OC)C(=O)O[C@@H]2[C@H]1c2cc3c(cc2CCN1C)OCO3	none (no result: TDP1 block)
c1cc2c(c(NC3=NCCN3)c1)CCCC2	TDP1 cell noCPT inconclusive, TDP1 cell CPT inconclusive (no result: HepG2 viability, IL1B secr inh, TGFb inhibitor)
Nc1c(C(=O)NCCCc2ccccc2)c2nc3ccccc3nc2n1Cc1cccs1	TDP1 cell noCPT inconclusive, TDP1 cell CPT inconclusive (no result: TDP1 block)
